Screens as filed in PubChem.
G9a block – inhibitors of human histone lysine methyltransferase G9a; G9a H3K9 monomethylation, AlphaScreen, 2 h; Potency, µM (highest dose often 102 µM), without a hit: top-dose activity, negative = inhibition, usual class: inhibitors; actives 8.8% (n = 350,000); note: potency is the fitted concentration of half-maximal effect; % is set by controls: 0 for no effect and ±100 for the full control effect; nearly all actives have a fitted effect of over 75% in size
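Methyltransferase reactions run at room temperature for 2 h (20 nM enzyme, 500 nM biotin-H3K9 peptide, 20 uM SAM) after a 15 min compound preincubation; product detected by AlphaScreen beads and anti-H3K9me1 antibody.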
PI5P4K alpha inh – blocks human PI5P4K alpha kinase activity; max response, %; AID 652105; P48426; PI5P4Kalpha enzyme, ADP-Glo luminescence, 60 min; hits give low values; actives 1.2% (n = 330,000); active = max response of -50% or lower; inconclusive = between -30% and -50%; inactive = -30% or higher; note: value at the top dose of about 77 µM; % is set by controls: 0 for no effect and ±100 for the full control effect
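Controls without substrate or without enzyme flank wells where PI5P4Kalpha converts substrate using 5 microM ATP (final). Incubation lasts 60 minutes at room temperature; ADP formed is read by ADP-Glo luminescence.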
PLK1 PBD block – inhibitors of human PLK1 polo-box domain binding | P53350 | Plk1 PBD binding of FITC phosphopeptide, fluorescence polarization | Potency, µM, for the others: max response, negative = inhibition, hits mostly inhibitors | actives 2.8% (n = 360,000) | AID 720504; note: potency is the fitted concentration of half-maximal effect; series mostly up to about 57 µM; % is set by controls: 0 for no effect and ±100 for the full control effect; nearly all actives have a fitted effect of over 65% in size
JMJD2A Tudor – blocks the human JMJD2A Tudor domain. AlphaScreen JMJD2A-Tudor / H3K4me3 peptide binding. Potency, µM (top dose mostly 114 µM), for inactives: at the top dose activity change, negative = inhibition, usual class: inhibitors. actives 4.4% (n = 390,000); note: potency is the fitted concentration of half-maximal effect; % is set by controls: 0 for no effect and ±100 for the full control effect; nearly all actives have a fitted effect of over 50% in size
Target sequence (O75164 whole entry, looked up, the tested form may be a part): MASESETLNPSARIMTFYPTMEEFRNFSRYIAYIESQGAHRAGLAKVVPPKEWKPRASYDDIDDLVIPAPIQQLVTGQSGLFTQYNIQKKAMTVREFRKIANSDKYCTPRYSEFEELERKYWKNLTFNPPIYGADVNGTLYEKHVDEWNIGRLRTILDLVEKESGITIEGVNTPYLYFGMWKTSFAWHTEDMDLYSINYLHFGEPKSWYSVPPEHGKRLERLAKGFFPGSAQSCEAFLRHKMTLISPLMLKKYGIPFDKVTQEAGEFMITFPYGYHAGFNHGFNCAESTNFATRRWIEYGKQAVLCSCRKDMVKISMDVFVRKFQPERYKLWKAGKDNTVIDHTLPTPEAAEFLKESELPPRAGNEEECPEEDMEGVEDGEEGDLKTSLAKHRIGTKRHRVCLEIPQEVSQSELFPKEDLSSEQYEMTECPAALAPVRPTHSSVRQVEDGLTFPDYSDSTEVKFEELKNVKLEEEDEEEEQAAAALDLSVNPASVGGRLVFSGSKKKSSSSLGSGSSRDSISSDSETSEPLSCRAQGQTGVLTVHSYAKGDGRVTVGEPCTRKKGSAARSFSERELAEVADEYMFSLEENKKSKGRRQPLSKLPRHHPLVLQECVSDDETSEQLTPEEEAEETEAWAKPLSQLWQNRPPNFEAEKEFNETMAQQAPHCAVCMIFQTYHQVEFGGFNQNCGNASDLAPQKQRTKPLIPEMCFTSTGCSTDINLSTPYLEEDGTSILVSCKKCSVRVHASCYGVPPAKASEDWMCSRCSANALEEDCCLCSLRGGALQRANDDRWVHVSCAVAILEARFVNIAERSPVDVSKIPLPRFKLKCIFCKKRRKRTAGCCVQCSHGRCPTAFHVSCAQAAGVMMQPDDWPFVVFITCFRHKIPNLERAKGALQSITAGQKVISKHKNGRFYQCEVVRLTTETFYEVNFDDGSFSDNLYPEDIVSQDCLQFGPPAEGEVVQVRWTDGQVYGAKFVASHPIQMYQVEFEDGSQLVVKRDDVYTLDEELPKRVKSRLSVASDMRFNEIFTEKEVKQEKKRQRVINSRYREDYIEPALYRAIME
HP1b binding inh – inhibitors of HP1-beta chromodomain binding to methylated histone tails; AID 540317; AlphaScreen HP1-beta / biotin-H3K9me3 peptide binding; P83916; Potency, µM (doses to about 114 µM), for inactives: top-dose activity change, negative = inhibition, actives largely listed as inhibitors; actives 0.56% (n = 390,000); note: potency is the fitted concentration of half-maximal effect; nearly all actives have a fitted effect of over 70% in size
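HP1-beta protein (50 nM final) preincubated 30 min at room temperature with biotinylated H3(1-18)K9me3 peptide (50 nM) in PBS pH 7.4, 0.01% Tween-20, then compound added for 30 min. AlphaScreen streptavidin donor/nickel chelate acceptor beads (10 ug/mL final), 30 min dark, luminescence read.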
BAZ2B inh – inhibitors of human BAZ2B bromodomain | AlphaScreen BAZ2B-H3K14Ac peptide displacement | AID 504333 | actives 4.4% (n = 360,000) | Q9UIF8 | Potency, µM (highest dose often 114 µM), without a hit: top-dose activity change, negative = inhibition, most hits filed as inhibitors; note: potency is the fitted concentration of half-maximal effect; % is set by controls: 0 for no effect and ±100 for the full control effect; nearly all actives have a fitted effect of over 60% in size
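BAZ2B 50 nM plus b-H3(5-23)K14Ac 50 nM, PBS pH 7.4/0.01% Tween-20, 30 min RT; compound added (max 110 uM), 30 min RT; streptavidin donor/Ni-chelate acceptor beads 10 ug/mL final, 20 min dark; AlphaScreen read.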
TbPYK confirm – Trypanosoma brucei pyruvate kinase inhibition, cherry-pick confirmation; shares compounds with PLK1 PBD block; actives 67% (n = 890); recombinant TbPYK, Kinase-Glo ATP luminescence; Potency, µM (doses to about 76.9 µM), without a hit: at the highest dose activity change, negative = inhibition, usual class: inhibitors; AID 720569; note: potency is the fitted concentration of half-maximal effect; % is set by controls: 0 for no effect and ±100 for the full control effect; nearly all actives have a fitted effect of over 70% in size
TbPYK orthogonal – inhibits T. brucei pyruvate kinase in orthogonal ADP-Glo assay. shares compounds with PLK1 PBD block. recombinant TbPYK, ADP-Glo luminescence, 60 min. Potency, µM (highest dose often 76.9 µM), inactives show top-dose activity change, negative = inhibition, usual class: inhibitors. actives 62% (n = 890). AID 720584; note: potency is the fitted concentration of half-maximal effect; % is set by controls: 0 for no effect and ±100 for the full control effect; nearly all actives have a fitted effect of over 75% in size
An asterisk follows results filed as active; ? = inconclusive; / = no result given; [ ] = remark or other dose. Sampled rows, rich in hits. Any-hit rate of the full collection: about 12%. Unless noted, calls come from the whole dose curve; as a rule, active = well fitted curve in the direction sought with a large enough effect; inconclusive = small, poorly fitted or top-dose-only effect, or another doubt; inactive = no such curve, though single readings can be large; an effect the other way counts as inactive or inconclusive.

SMILES | G9a block | PI5P4K alpha inh | PLK1 PBD block | JMJD2A Tudor | HP1b binding inh | BAZ2B inh | TbPYK confirm | TbPYK orthogonal
O=S1(=O)C2CC3C=CC2(CN1Cc1cccc(F)c1)O3 (stereo not drawn) | / | / | / | 3% | 44% | / | / | /
CC(C)c1ccc(NC(=O)c2cc(S(=O)(=O)N3CCCCC3)c[nH]2)cc1 | 23% | -9 | 4% | -9% | 27% | 4% | / | /
O=C(NNc1nc2ccc(Cl)cc2s1)c1cc(-c2cccs2)nc2ccccc12 | -9% | -11 | 0% | ? | 49% | -34% | / | /
C/C1=C\CCC2C(/C=C(\C)CC1)OC(=O)C2CN1CCCCC1 (stereo not drawn) | 5% | 4 | -8% | -18% | -18% | -1% | / | /
CCn1c(C)nc2cc(C(=O)NNC(=O)c3ccc(C)cc3)ccc21 | 30%[2.33 µM] | 0 | 2% | 4% | 41% | 9% | ? | ?
Cc1cc(-n2c(C)cc(C(=O)CSc3nncn3C)c2C)no1 | / | -15 | -11% | -28% | 8% | / | / | /
O=C(Nc1nnc(-c2ccc(Cl)s2)o1)C1CC1 | -49% | 0 | -6% | -27% | 30% | / | / | /
CN(C)c1cccc2c(C=C(C#N)C#N)ccc(N(C)C)c12 | 8.9µM* | -13 | -9% | 16µM* | 22µM* | 20µM* | ? | ?
C=C(CN(C)C)C(=O)c1cc(C)ccc1C | / | -1 | 2.7µM* | 89µM* | 35µM* | / | 5.6µM* | 16µM*
COc1cc(/C=C2\SC(c3ccc(C)cc3)=NC2=O)cc(OC)c1O | ? | / | -19% | 56µM* | 13µM* | 35µM* | 35µM* | ?
CC(C)(C)c1cc(C(c2cccnc2)N2CCN(CCO)CC2)cc(C(C)(C)C)c1O (stereo not drawn) | 10µM* | / | 1.9µM* | 32µM* | ? | 50µM* | 0.32µM* | 2.8µM*
O=C1/C(=C\c2ccncc2)CCc2ccccc21 | 12%[2.33 µM] | -28 | -8% | -20% | 41% | -9% | ? | 7%
COc1ccc(OC)c(C2C(C(=O)c3ccc(C)o3)=C(O)C(=O)N2CCN2CCOCC2)c1 (stereo not drawn) | 9%[0.0925 µM] | -1 | -4% | -16% | 4% | ? | / | /
Cc1ccc(OCC(=O)NCC2(N(C)C)CCCCC2)cc1C | -10%[59 µM] | / | / | -7% | 36% | -5% | / | /
CCN(CC)c1ccc(C(=C2C=CC(=[N+](CC)CC)C=C2)c2ccccc2)cc1 | / | -30 | 3.8µM* | 16µM* | 10µM* | / | 35µM* | ?
COc1ccc(N=C(NN)c2ccc3ccccc3n2)cc1 | 8.9µM* | 1 | 12µM* | -26% | -12% | ? | 13µM* | ?
CC(C)c1ccc(NC(=O)CSC2=Nc3ccccc3C3=NC(CCC(=O)NCc4ccco4)C(=O)N23)cc1 (stereo not drawn) | 8%[59 µM] | / | / | -5% | 34% | 1% | / | /
c1ccc2sc(SN3CCOCC3)nc2c1 | ? | -76* | 21µM* | 40µM* | ? | 3% | 28µM* | 35µM*
Cc1sc2ccc3sccc3c2[n+]1C | 3.5µM* | -21 | ? | 20µM* | 4% | ? | 4.5µM* | 5µM*
Cc1cc(=O)c2c(o1)C(=O)c1occc1C2=O | / | ? | ? | 45µM* | -23% | / | 2.5µM* | ?
O=C(O)c1ccc2nc(-c3ccco3)c(-c3ccco3)nc2c1 | -123%[12.7 µM] | ? | 12µM* | 25µM* | ? | 10µM* | 14µM* | 16µM*
CCOC(=O)[C@]12CCCC=C1N(Cc1cccc3ccccc13)C(=O)[C@H](CC(=O)N1CCCC1)C2 | / | 15 | -10% | / | / | / | / | /
Cc1ccc(OCC(=O)Nc2ccc(N3CCN(S(C)(=O)=O)CC3)cc2)c(C)c1 | 14% | 8 | 5% | -9% | 36% | -33% | / | /
Cc1cc(C2=NNC(=Nc3ccc(S(=O)(=O)N4CCOCC4)cc3)SC2)c(C)n1C | 32µM* | ? | 3% | ? | -22% | -28% | 18µM* | 16µM*
Cc1ccc2[nH]c3c(c2c1)CCCC3=O | -51%[12.7 µM] | -1 | 1% | 5% | 21% | ? | / | /
SMILES | G9a block | PI5P4K alpha inh | PLK1 PBD block | JMJD2A Tudor | HP1b binding inh | BAZ2B inh | TbPYK confirm | TbPYK orthogonal
COc1cc(C=C2C(=O)C=CC2=O)ccc1O | / | -104* | 5.3µM* | / | / | / | 1.1µM* | 1.1µM*
COc1cccc(C2=Nn3c(nnc3-c3cccc(OC)c3OC)SC2)c1 | / | / | / | -29% | / | / | / | /
COC(=O)c1c(-c2ccc(C(C)(C)C)cc2)csc1NC(=O)C1C2CCC(O2)C1C(=O)O (stereo not drawn) | 1.8µM* | ? | 2.7µM* | ? | ? | -12% | 4.5µM* | 14µM*
COc1cc(/C=N/N2CCN(Cc3ccc(C)cc3)CC2)cc(OC)c1O | / | -12 | -5% | 40µM* | ? | 56µM* | 22µM* | 28µM*
COc1ccc(-c2ccc(SCC(=O)Nc3nccs3)nn2)cc1OC | 4% | 7 | -6% | ? | 70% | -36% | / | /
CC(C)(C)c1ccc(C(=O)N/C(=C\c2ccco2)C(=O)Nc2ccccc2C(=O)O)cc1 | ? | ? | -19% | -36% | -2% | 10% | ? | -26%
CCCN1C(=O)/C(=C\C=C2/C=CN(CC)c3ccccc32)SC1=S | 7.9µM* | -8 | -10% | ? | ? | ? | 16µM* | 8%
Cc1ccc(/C=C/C(=O)N2CC(C)CC(C)C2)o1 (stereo not drawn) | 8.9µM* | ? | 27µM* | 50µM* | ? | -35% | ? | 32µM*
Cc1ccc(C2=NC(=O)/C(=C/c3cc(O)c(O)c(Br)c3)S2)cc1 | 2.2µM* | -82* | ? | 5µM* | 3.2µM* | 3.5µM* | 32µM* | ?
S=C(c1ccc(-c2ccc(Cl)cc2Cl)o1)N1CCCC1 | / | -12 | ? | 50µM* | ? | -14% | ? | ?
Cc1ccc(NCc2nc3ccccc3n2C)c(C)c1 | ? | 1 | 0% | ? | -12% | ? | / | /
